The source made the active and inactive calls. How the source made its calls: active means hit-call score of the fitted dose curve at least 0.9, where 1 is the maximum; inactive means score below 0.9.
Experiments:
[1] = read-out: Interleukin-8 (IL8), CXCL8 (gene 3576); assay: BSK_CASM3C_IL8: BioMAP Diversity Plus: CASM3C Assay for Interleukin-8 (IL8) Biomarker Activity (AID 2283042); conditions: primary human coronary artery smooth muscle cells; actives raise or lower the signal;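 further: IL-8 protein level quantified by ELISA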
[2] = read-out: Human Leukocyte Antigen - DR isotype (HLADR), HLA-DRA (gene 3122); assay: BSK_CASM3C_HLADR: BioMAP Diversity Plus: CASM3C Assay for Human Leukocyte Antigen - DR isotype (HLADR) Biomarker Activity (AID 2283043); conditions: primary human coronary artery smooth muscle cells; actives raise or lower the signal;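 further: cell-surface HLA-DR protein level quantified by ELISA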
[3] = read-out: Macrophage colony-stimulating factor (MCSF), CSF1 (gene 1435); assay: BSK_CASM3C_MCSF: BioMAP Diversity Plus: CASM3C Assay for Macrophage colony-stimulating factor (MCSF) Biomarker Activity (AID 2283044); conditions: primary human coronary artery smooth muscle cells; actives raise or lower the signal;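 further: M-CSF protein amount quantified by ELISA after 24 h exposure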
[4] = read-out: Low-density lipoprotein receptor (LDLR), LDLR (gene 3949); assay: BSK_CASM3C_LDLR: BioMAP Diversity Plus: CASM3C Assay for Low-density lipoprotein receptor (LDLR) Biomarker Activity (AID 2283045); conditions: primary human coronary artery smooth muscle cells; actives raise or lower the signal;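 further: LDLR protein level on the cell surface quantified by ELISA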
[5] = read-out: Monocyte Chemoattractant Protein-1 (MCP1), CCL2 (gene 6347); assay: BSK_CASM3C_MCP1: BioMAP Diversity Plus: CASM3C Assay for Monocyte Chemoattractant Protein-1 (MCP1) Biomarker Activity (AID 2283046); conditions: primary human coronary artery smooth muscle cells; actives raise or lower the signal;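 further: MCP-1 level quantified by ELISA 24 h after dosing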
[6] = BSK_CASM3C_Proliferation: Cell Proliferation Assessment in the BioMAP Diversity Plus: CASM3C Assay (AID 2283047); conditions: primary human coronary artery smooth muscle cells;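 further: sulforhodamine B total protein stain as relative cell number at 560 nm; sub-confluent cells exposed 48 h before staining; fitted both ways against DMSO so gain or loss of cell number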
[7] = read-out: Monokine induced gamma interferon (MIG), CXCL9 (gene 4283); assay: BSK_CASM3C_MIG: BioMAP Diversity Plus: CASM3C Assay for Monokine induced gamma interferon (MIG) Biomarker Activity (AID 2283048); conditions: primary human coronary artery smooth muscle cells; actives raise or lower the signal;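 further: MIG protein level measured by ELISA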
[8] = read-out: serum amyloid A (SAA), SAA1 (gene 6288); assay: BSK_CASM3C_SAA: BioMAP Diversity Plus: CASM3C Assay for serum amyloid A (SAA) Biomarker Activity (AID 2283049); conditions: primary human coronary artery smooth muscle cells; actives raise or lower the signal;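 further: SAA protein level quantified by ELISA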
[9] = BSK_CASM3C_SRB: Viability Assessment in the BioMAP Diversity Plus: CASM3C Assay (AID 2283050); conditions: primary human coronary artery smooth muscle cells;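 further: total protein by SRB staining as cytotoxicity measure in parallel cultures; cells exposed to compound for 24 h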
[10] = read-out: Thrombomodulin, THBD (gene 7056); assay: BSK_CASM3C_Thrombomodulin: BioMAP Diversity Plus: CASM3C Assay for Thrombomodulin Biomarker Activity (AID 2283051); conditions: primary human coronary artery smooth muscle cells; actives raise or lower the signal;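 further: thrombomodulin protein level measured by ELISA 24 h after dosing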
[11] = read-out: Tissue Factor, F3 (gene 2152); assay: BSK_CASM3C_TissueFactor: BioMAP Diversity Plus: CASM3C Assay for Tissue Factor Biomarker Activity (AID 2283052); conditions: primary human coronary artery smooth muscle cells; actives raise or lower the signal;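 further: cell surface tissue factor protein level read by ELISA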
[12] = read-out: Urokinase-type plasminogen activator receptor (uPAR), PLAUR (gene 5329); assay: BSK_CASM3C_uPAR: BioMAP Diversity Plus: CASM3C Assay for Urokinase-type plasminogen activator receptor (uPAR) Biomarker Activity (AID 2283054); conditions: primary human coronary artery smooth muscle cells; actives raise or lower the signal;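 further: cell-surface uPAR protein level quantified by ELISA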
[13] = read-out: Vascular cell adhesion molecule 1 (VCAM1), VCAM1 (gene 7412); assay: BSK_CASM3C_VCAM1: BioMAP Diversity Plus: CASM3C Assay for Vascular cell adhesion molecule 1 (VCAM1) Biomarker Activity (AID 2283055); conditions: primary human coronary artery smooth muscle cells; actives raise or lower the signal;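 further: VCAM-1 protein level quantified by ELISA on the cells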
[14] = read-out: Collagen III, COL3A1 (gene 1281); assay: BSK_hDFCGF_CollagenIII: BioMAP Diversity Plus: hDFCGF Assay for Collagen III Biomarker Activity (AID 2283056); conditions: primary human foreskin fibroblasts; actives raise or lower the signal
Procedure, shortened: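 ELISA read-out of collagen III from human skin fibroblast cultures sampled 24 h post-dosing. Values were derived by bidirectional fitting relative to the DMSO vehicle control.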

[15] = read-out: Epidermal growth factor receptor (EGFR), EGFR (gene 1956); assay: BSK_hDFCGF_EGFR: BioMAP Diversity Plus: hDFCGF Assay for Epidermal growth factor receptor (EGFR) Biomarker Activity (AID 2283057); conditions: primary human foreskin fibroblasts; actives raise or lower the signal
Procedure, shortened: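 Cell-based multiplexed assay in primary human foreskin fibroblasts. EGFR is read by ELISA 24 h after treatment and compared with DMSO controls.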

[16] = read-out: Interleukin-8 (IL8), CXCL8 (gene 3576); assay: BSK_hDFCGF_IL8: BioMAP Diversity Plus: hDFCGF Assay for Interleukin-8 (IL8) Biomarker Activity (AID 2283058); conditions: primary human foreskin fibroblasts; actives raise or lower the signal
Procedure, shortened: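 Cells used are human skin primary fibroblasts. Chemical is added, cultures run 24 h, then IL-8 is quantified by ELISA, and gain or loss versus DMSO control is fitted in both directions.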

[17] = BSK_hDFCGF_Proliferation: Cell Proliferation Assessment in the BioMAP Diversity Plus: hDFCGF Assay (AID 2283059); conditions: primary human foreskin fibroblasts;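 further: curves fitted for both rise and fall of signal versus DMSO baseline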
Procedure, shortened: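 This proliferation readout used SRB total-protein staining of human foreskin fibroblasts […], normalized to DMSO with bidirectional curve fitting.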

[18] = read-out: Macrophage colony-stimulating factor (MCSF), CSF1 (gene 1435); assay: BSK_hDFCGF_MCSF: BioMAP Diversity Plus: hDFCGF Assay for Macrophage colony-stimulating factor (MCSF) Biomarker Activity (AID 2283060); conditions: primary human foreskin fibroblasts; actives raise or lower the signal
Procedure, shortened: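 Primary human foreskin fibroblasts dosed with chemical; 24 h later, M-CSF quantified by ELISA; curves fitted in both directions vs DMSO negative control.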

[19] = BSK_hDFCGF_SRB: Viability Assessment in the BioMAP Diversity Plus: hDFCGF Assay (AID 2283061); conditions: primary human foreskin fibroblasts;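 further: cells exposed to compound for 24 h before the read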
Procedure, shortened: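 Readout is SRB absorbance at 560 nm, reflecting total protein in parallel cultures of human foreskin fibroblasts harvested 24 h after chemical dosing. Activity was fitted bidirectionally relative to DMSO.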

Measured: AC50

O=C(N[C@@H](Cc1ccccc1)[C@@H](O)C(=O)N1C[C@@H](O)[C@@H](O)C1)c1cc2cc(Cl)ccc2[nH]1
inactive: all assays above

CC(C)c1ccc(C(=O)N=C(N)N)cc1S(C)(=O)=O
inactive: all assays above

O=c1c(O)c(-c2ccc(O)c(O)c2)oc2cc(O)cc(O)c12
inactive: [8] | [10] | [13] | [14] | [16]
active: [1] 11.6 µM | [3] 6.34 µM | [4] 4.11 µM | [5] 9.09 µM | [6] 9.64 µM | [7] 20 µM | [9] 14.2 µM | [11] 4.13 µM | [12] 6.66 µM | [17] 11.5 µM | [18] 7.26 µM | [19] 12.2 µM

CCc1c(C(=O)NN2CCCCC2)nn(-c2ccc(Cl)cc2Cl)c1-c1ccc(Br)cc1
active: [2] 29.9 µM | [5] 33.8 µM | [6] 20.2 µM | [9] 16.8 µM | [12] 25.1 µM | [14] 0.483 µM | [15] 1.65 µM | [16] 3.39 µM | [17] 1.73 µM | [18] 3.75 µM
inactive: [1] | [3] | [4] | [7] | [8] | [10] | [11] | [13]

COc1cc(S(=O)(=O)O)c(C)cc1N=Nc1c(O)ccc2cc(S(=O)(=O)O)ccc12
not listed: [19]
inactive: all other assays above

C[Si]1(C)O[Si](C)(C)O[Si](C)(C)O[Si](C)(C)O1
inactive: all assays above

Cc1ccc2ncccc2c1
inactive: all assays above

CNC(=O)[C@H]1O[C@@H](n2cnc3c(NCc4cc(Cl)ccc4OCc4cc(C)no4)ncnc32)[C@H](O)[C@@H]1N
inactive: all assays above
